Values joined by “and” are separate entries in the source; they are usually repeats but may differ in a detail not shown here. Equal entries are not always repeated. Records with an inconclusive call do not appear. A call without a number means that no potency is given here. Active and inactive are the calls of the source. Unless noted, calls follow the shape of the dose curve; as a rule, active = well fitted curve in the direction sought with a large enough effect; inconclusive = small, poorly fitted or top-dose-only effect, or another doubt; inactive = no such curve, though single readings can be large; an effect the other way counts as inactive or inconclusive.
How the values were obtained:
[1] = molecular target: Cytochrome P450 3A4 (Homo sapiens) (UniProt P08684); experiment: qHTS Assay for Inhibitors and Substrates of Cytochrome P450 3A4 (AID 884); also: nearly all actives have a fitted effect of over 50% in size
Outline: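 Luminescent readout of luciferin produced by CYP3A4 (20 nM) dealkylation of Luciferin-PPXE, 25 uM (its KM). NADPH-driven reaction ran 60 min at RT after 10 min compound preincubation; data scaled to 57 uM ketoconazole as 100% inhibition.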

[2] = Confirmation and Secondary Assay for Modulators of Hemoglobin Beta Chain Splicing at IVS2 705 locus (AID 930); also: potency is read from the fitted curve at half-maximal effect
Outline: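 Restored EGFP fluorescence after 2-day compound exposure reports splicing correction in IVS2-705 EGFP reporter HeLa cells; positive control was 500 nM splice-blocking PNA oligo. Signal measured as well total peak GFP intensity (488 nm excitation).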

[3] = qHTS Assay for Lipid Storage Modulators (AID 1519; calls by dose curve); conditions: Drosophila S3 cells, BODIPY lipid droplet/cell ratio, laser cytometry, cells loaded with oleic acid; for activity change, negative = inhibition: at 57.5 µM (top of the series)
Outline: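 Cells seeded at 5,000 per well were treated with compounds over a concentration series and loaded with oleic acid (400 uM, as added). Lipid droplet fluorescence (488 nm excitation, 500-530 nm channel) was read by laser-scanning cytometry and normalized to 20 uM Triacsin C.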

[4] = molecular target: Ubiquitin carboxyl-terminal hydrolase 1 (Homo sapiens) (UniProt O94782); experiment: Inhibitors of USP1/UAF1: Pilot qHTS (AID 504865); also: nearly all actives have a fitted effect of over 35% in size; also: potency is read from the fitted curve at half-maximal effect;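 as to activity change, negative = inhibition: rhodamine fluorescence freed from ubiquitin-rhodamine substrate followed over time; top concentration of the series differs between compounds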
Outline: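 1nM USP1/UAF1 + cpd, 15 min RT; start w/ Ub-Rho 150nM final; kinetic FL 480/540 nm, 6 reads q60 s. Buffer 50mM HEPES pH 7.8, 0.5mM EDTA, 1mM TCEP, 0.01% Tween-20, 0.1 mg/ml BSA.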

[5] = Confirmation and Secondary Assay for Modulators of Hemoglobin Beta Chain Splicing at IVS2 654 locus (AID 910);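 also: per-well total GFP intensity by laser scanning cytometry after 2-day treatment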
Outline: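 HeLa cells stably carrying EGFP interrupted by mutant beta-globin IVS2-654 intron (CMV-driven) were treated with compound for 2 days at 37C; corrected splicing was scored as total peak GFP intensity per well (488 nm excitation, 500-520 nm emission).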

[6] = molecular target: Cytochrome P450 3A4 (Homo sapiens) (UniProt P08684); experiment: qHTS Assay for Activators of Cytochrome P450 3A4 (AID 885); also: nearly all actives have a fitted effect of over 65% in size
Outline: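 Luminescent readout of luciferin formed from 25 uM Luciferin-PPXE (KM level) by 20 nM CYP3A4 in 200 mM KPO4, with 60 min NADPH-driven reaction at room temperature after 10 min compound exposure. Ketoconazole (57 uM) defined 100% inhibition.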

[7] = measured here: cell count channel max response
[8] = measured here: lipid channel max response

Sequence of Cytochrome P450 3A4 (Homo sapiens) (P08684 whole entry, looked up): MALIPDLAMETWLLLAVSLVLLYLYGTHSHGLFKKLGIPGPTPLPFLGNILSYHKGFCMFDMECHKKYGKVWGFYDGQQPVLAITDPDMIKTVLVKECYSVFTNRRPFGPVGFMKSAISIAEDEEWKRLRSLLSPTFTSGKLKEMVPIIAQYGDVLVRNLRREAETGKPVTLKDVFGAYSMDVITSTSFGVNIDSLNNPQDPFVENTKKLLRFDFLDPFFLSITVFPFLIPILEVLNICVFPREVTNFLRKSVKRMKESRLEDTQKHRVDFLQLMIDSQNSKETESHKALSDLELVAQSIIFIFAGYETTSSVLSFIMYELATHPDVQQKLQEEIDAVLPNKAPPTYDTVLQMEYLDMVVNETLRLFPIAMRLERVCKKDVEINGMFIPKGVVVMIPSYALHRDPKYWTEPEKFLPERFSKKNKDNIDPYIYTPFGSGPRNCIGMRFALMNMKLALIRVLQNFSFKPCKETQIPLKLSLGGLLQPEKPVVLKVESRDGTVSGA
Sequence of Ubiquitin carboxyl-terminal hydrolase 1 (Homo sapiens) (O94782 whole entry, looked up): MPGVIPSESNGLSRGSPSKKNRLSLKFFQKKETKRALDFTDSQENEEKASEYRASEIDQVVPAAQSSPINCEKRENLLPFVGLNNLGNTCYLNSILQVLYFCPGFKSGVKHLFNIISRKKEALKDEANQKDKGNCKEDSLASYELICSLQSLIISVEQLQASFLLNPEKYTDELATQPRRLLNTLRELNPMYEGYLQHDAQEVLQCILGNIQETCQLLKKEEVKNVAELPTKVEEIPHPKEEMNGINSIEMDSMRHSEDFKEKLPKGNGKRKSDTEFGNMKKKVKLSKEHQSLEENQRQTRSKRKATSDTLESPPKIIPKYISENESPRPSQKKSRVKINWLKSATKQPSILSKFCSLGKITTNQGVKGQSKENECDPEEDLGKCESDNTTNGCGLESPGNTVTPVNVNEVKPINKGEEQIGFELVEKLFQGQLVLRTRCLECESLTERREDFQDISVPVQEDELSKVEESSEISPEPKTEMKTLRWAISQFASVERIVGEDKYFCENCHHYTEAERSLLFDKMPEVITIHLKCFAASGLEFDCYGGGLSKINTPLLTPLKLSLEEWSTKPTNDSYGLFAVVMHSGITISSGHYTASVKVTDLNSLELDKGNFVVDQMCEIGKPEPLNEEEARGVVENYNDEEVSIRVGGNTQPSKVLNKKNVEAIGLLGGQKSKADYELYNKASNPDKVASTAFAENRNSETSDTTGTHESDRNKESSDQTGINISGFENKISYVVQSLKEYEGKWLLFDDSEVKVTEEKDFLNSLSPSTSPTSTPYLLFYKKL

| SMILES | Potency [1] | Potency [2] | activity change, negative = inhibition [3] | max response [3, 7] | max response [3, 8] | Potency [4] | Potency [5] | Potency [6] |
| --- | --- | --- | --- | --- | --- | --- | --- | --- |
| CC1OC(O[C@@H]2C(O)CC(O[C@@H]3C(O)C[C@@H](OC4CC[C@]5(C)[C@H](CC[C@H]6[C@@H]5CC[C@]5(C)C(C7=CC(=O)OC7)C(O)C[C@@]65O)C4)OC3C)OC2C)CC(O)C1O (stereo partly drawn) | inactive | 1 µM (active) | 10.1% (inactive) | 12.5% | 20.2% | inactive |  |  |
| C[C@@]12CC(c3ccoc3)OC(=O)C1CC[C@@]1(C)C2C2C=C[C@@]1(O)C(=O)O2 (stereo partly drawn) | inactive | inactive | 2.16% (inactive) | 24.2% | 26.2% | inactive | inactive |  |
| CC1=C2C3OC(=O)C(C)C3CC[C@@]2(C)C=CC1=O (stereo partly drawn) |  | inactive | 1.14% (inactive) | 15.1% | 16.8% | inactive | inactive | inactive |
| CNC(=O)Oc1cccc2c1OC(C)(C)C2 | inactive | inactive | 4.9% (inactive) | 5.85% | 6.59% | inactive | inactive |  |
| CC1CC[C@]2(NC1)OC1CC3C4CC=C5CC(O)CC[C@@]5(C)C4CC[C@]3(C)C1C2C (stereo partly drawn) | inactive | inactive | 2.46% (inactive) | 14.9% | 22.2% | inactive | inactive |  |
| CC(N)C(O)c1ccc(O)c(O)c1 (stereo not drawn) | inactive | inactive | 9.23% (inactive) and 2.97% (inactive) | 10.7% and 5.9% | 23.4% and 5.16% | inactive | inactive |  |
| COc1c2c(cc3c1OCO3)C13C=CC(OC)CC1N(C2)CC3O (stereo not drawn) |  | inactive | 11.5% (inactive) | 12.8% | 26.7% | inactive | inactive | inactive |
| CCC12C=CCN3CCC4(c5ccc(OC)cc5N(C)C4[C@@](O)(C(=O)OC)C1OC(C)=O)C32 (stereo partly drawn) |  | inactive | 1.88% (inactive) | 13.3% | 25% | inactive | inactive | inactive |
| OCC1CCCN2CCCCC12 (stereo not drawn) | inactive | inactive | 1.09% (inactive) | -1.96% | 1.94% | inactive | inactive |  |
| COc1c(CC=C(C)C)c2c(c3oc(=O)c(-c4ccc(O)cc4)c(O)c13)C=CC(C)(C)O2 |  | inactive | 3.02% (inactive) | 14.5% | 15.5% | 79.4 µM (active) | inactive | inactive |
| CCC1CN2CCC1CC2C(O)c1ccnc2ccc(OC)cc12 (stereo not drawn) | inactive | inactive | 6.54% (inactive) | 2.56% | 12.3% | inactive | inactive |  |
| CCCCC/C=C\C/C=C\C/C=C\C/C=C\CCCC(=O)O |  |  | -9.9% (inactive) | 20.2% | 8.84% | 50.1 µM (active) |  | inactive |
| C[C@@]12CCC(O)C[C@H]1CCC1C2CC[C@]2(C)C(=O)CCC12 (stereo partly drawn) |  | inactive | 1.65% (inactive) | 7% | 9.46% | inactive | inactive | inactive |
